# From PubChem BioAssay (NCATS)
# Values without a mark were called inactive. Records with an inconclusive call do not appear. Entries that show only a call come without a potency. Activity calls are given as the source filed them. Unless noted, calls come from the whole dose curve; as a rule, active = well fitted curve in the direction sought with a large enough effect; inconclusive = small, poorly fitted or top-dose-only effect, or another doubt; inactive = no such curve, though single readings can be large; an effect the other way counts as inactive or inconclusive.
# Tests used:
# [1] = target: Cytochrome P450 1A2 (Homo sapiens) (UniProt P05177); assay: p450-cyp1a2 (AID 410; calls by dose curve; note: potency is the fitted concentration of half-maximal effect)
# Procedure, shortened: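 20nM CYP1A2, 100uM Luciferin-ME (=Km), 100mM KPO4; cpd 10 min RT; +NADPH regen, 60 min RT; stop/detect 20 min; luminescence. Normalized to furafylline 57 uM = full inhibition.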
# [2] = target: Glucocorticoid receptor (Homo sapiens) (UniProt P04150); assay: GR-GFP Redistribution (AID 450;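 active = compounds whose dose series gives a full or clear partial fitted curve of increased nuclear translocation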; note: potency is the fitted concentration of half-maximal effect); conditions: U2OS GR-GFP nuclear translocation, laser cytometry, 2 h
# [3] = target: Glucocorticoid receptor (Homo sapiens) (UniProt P04150); assay: GR-EFC Redistribution (AID 451; calls by dose curve; note: potency is the fitted concentration of half-maximal effect); conditions: CHO-K1 GR-EFC translocation, beta-gal luminescence, 2 h
# Procedure, shortened: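 CHO-K1 cells expressing nuclear EA and GR-ED fragments of b-gal; compounds titrated up to 46 uM final, 2 h at 37 C. GR nuclear translocation read as complemented b-gal luminescence after 1 h RT detection.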
# [4] = target: Mitogen-activated protein kinase 10 (Mus musculus) (UniProt Q61831); assay: JNK3 AlphaScreen Assay (AID 530; active = well fitted curve in either direction with a large enough effect, not every such curve was filed as active;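 note: kinase came from lysate of stimulated human HepG2 cells; signal reports phosphorylation of biotinylated GST-cJun 1-79 at Ser73 with 10 µM ATP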)
# Procedure, shortened: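 HepG2 lysate (IL-1b/TNFa pre-activated) + biotin-GST-cJun 1-79 + anti-pSer73 cJun; cpd titration, 15 min RT; ATP 10 uM start; Tris pH 7.6, MgCl2, DTT, vanadate; beads in EDTA buffer; AlphaScreen.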
# [5] = target: 3',5'-cyclic-AMP phosphodiesterase 4B (Homo sapiens) (UniProt Q07343); assay: qHTS Assay for Inhibitors of PDE-IV (AID 607; active = well fitted activation curve with a large enough effect in the main read-out, with a control signal flat, not every such curve was filed as active)
# Procedure, shortened: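 ACTOne HEK293 cells carry a modified cAMP-gated CNG channel and express endogenous PDE4; plated 1000 cells/well, compounds up to 22.9 uM final. Membrane-potential dye fluorescence (ex 535/em 590) was read; parental cells received 10 uM forskolin + 100 uM RO 20-1724.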
# [6] = target: DNA dC->dU-editing enzyme APOBEC-3G (Homo sapiens) (UniProt Q9HC16); assay: qHTS for inhibitors of Vif-A3G interactions: Validation (AID 588379)
# Procedure, shortened: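 Yellow fluorescence (Ex 488, Em 500-530) of Vif-coexpressing HeLa A3G-eYFP cells, scanned by Acumen cytometer, reports blocked A3G degradation. Cells plated at 700/well overnight at 37 deg C before compound addition, then a further overnight compound incubation at 37 deg C.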
# [7] = system: Zika virus NS2B-NS3 protease; assay: Primary screen GU AMC qHTS for Zika virus inhibitors (AID 1347154); note: nearly all actives have a fitted effect of over 70% in size; note: potency is the fitted concentration of half-maximal effect
# Procedure, shortened: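 Unlinked Zika NS2B hydrophilic domain–NS3 protease complex at 25 nM in 10 mM Tris-HCl pH 8.0, 0.01% Tween 20, with an AMC peptide substrate. Fluorescence change (340/450 nm) over 15 min at room temperature, normalized to controls, fitted to 4-parameter Hill.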
# [8] = Primary qHTS for small molecule stabilizers of the endoplasmic reticulum resident proteome: Secreted ER Calcium Modulated Protein (SERCaMP) assay (AID 1508630)
# Procedure, shortened: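 The SH-SY5Y reporter protocol was run at 3 concentrations up to 38.3 uM (primary) or 11 concentrations (follow-up): 16 h compound, 100 nM thapsigargin for 4 h, then extracellular luciferase luminescence.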
# [9] = target: Cytochrome P450 2C9 (Homo sapiens) (UniProt P11712); assay: qHTS Assay for Inhibitors and Substrates of Cytochrome P450 2C9 (AID 883); note: nearly all actives have a fitted effect of over 60% in size; note: potency is the fitted concentration of half-maximal effect
# Procedure, shortened: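 Human CYP2C9 (10nM) with Luciferin-H at 100uM (its KM) in 25mM KPO4; compound preincubated 10 min at 37C, then NADPH regeneration for 60 min at 37C. Luciferin read by luminescence after detection reagent; normalized to 57uM sulphaphenazole as full inhibition.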
# [10] = target: Ubiquitin carboxyl-terminal hydrolase 1 (Homo sapiens) (UniProt O94782); assay: Inhibitors of USP1/UAF1: Pilot qHTS (AID 504865);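 note: rhodamine fluorescence freed from ubiquitin-rhodamine substrate followed over time; top concentration of the series differs between compounds; nearly all actives have a fitted effect of over 35% in size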
# Procedure, shortened: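 Enzyme-free wells gave the negative control, while test wells held 1nM USP1/UAF1 preincubated with compound for 15 min at room temperature. Ub-Rho at 150nM final started the reaction, and fluorescence at 480/540 nm was recorded kinetically.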
# [11] = NFAT Signaling Pathway (AID 444; active = well fitted curve in either direction with a large enough effect, not every such curve was filed as active;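 note: carbachol stimulus at about its EC50 of 1 µM final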); conditions: Jurkat NFAT-bla M1, carbachol, beta-lactamase ratio, 5 h
# Procedure, shortened: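 Jurkat cells with NFAT-driven β-lactamase reporter and co-expressed M1 receptor, stimulated with carbachol (final 1 uM, ~EC50), compound titration, 5 h at 37 °C. CCF4 loaded 1 h at RT; 460/530 nm ratio gave %activity and AC50.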
# [12] = Stat Signaling Pathway (AID 446; active = well fitted curve in either direction with a large enough effect, not every such curve was filed as active;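 note: ME-180 cervical cancer cells given 40 pM IL-6 alongside compound; SIE-controlled beta-lactamase reporter measured as 460/530 nm FRET emission ratio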); conditions: ME-180 (cervical carcinoma) SIE beta-lactamase reporter, IL-6 stimulated, 5 h
# Procedure, shortened: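 Compound effects on IL-6-induced STAT reporter activity were measured in ME-180 cells. After overnight culture, cells were co-treated with 40 pM IL-6 for 5 hrs before beta-lactamase substrate loading at room temperature.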
# [13] = target: Guanine nucleotide-binding protein G(i) subunit alpha-1 (Homo sapiens) (UniProt P63096); assay: qHTS Assay for Inhibitors of RGS12 GoLoco Motif Activity (Green Fluorophore) (AID 879);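 note: negative values mean loss of peptide binding seen as reduced polarization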
# Procedure, shortened: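 A drop in FITC polarization marked displacement of the FITC-tagged RGS12 GoLoco peptide (10 nM) from Gαi1 (50 nM). Compounds were incubated 10 min at room temperature in Tris pH 7.5 buffer containing 150 mM NaCl, 0.1 mM GDP and 0.05% NP40; unlabeled peptide titration served as control.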
# [14] = target: Pyruvate kinase (Leishmania mexicana) (UniProt Q27686); assay: qHTS Validation Assay for Inhibitors of Leishmania Mexicana Pyruvate Kinase (AID 945)
# Procedure, shortened: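 The enzyme is a highly purified E451W mutant of LmPYK used at 0.2 nM. It converts 0.5 mM PEP and 0.1 mM ADP over 1 h at room temperature; product ATP is quantified by luciferase luminescence relative to DMSO controls.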
# [15] = target: Pyruvate kinase PKM (Homo sapiens) (UniProt P14618); assay: qHTS Assay for Activators of Human Muscle Pyruvate Kinase (AID 954; active = well fitted curve in the direction sought with a large enough effect, not every such curve was filed as active)
# Procedure, shortened: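 A coupled luminescent readout tracked ATP made from ADP by purified PKM2. Final conditions included 0.1 nM enzyme, PEP and ADP at 0.5 and 0.1 mM, pH 7.2 imidazole buffer with BSA, and a one-hour room-temperature reaction.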
# [16] = target: Alpha-galactosidase A (Homo sapiens) (UniProt P06280); assay: Counterscreen for Glucocerebrosidase Inhibitors: qHTS Assay for Human alpha-Galactosidase at pH 4.5 (AID 992)
# Procedure, shortened: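 Citrate buffer pH 4.5, Tween-20 0.005%. Enzyme 2 nM, substrate 80 uM, 20 min RT. Stop pH 10. Fluorescence Ex 365/Em 440. AC50 by Hill fit.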
# [17] = target: alpha-glucosidase (Oryza sativa, rice) (UniProt Q653V4); assay: Counterscreen for Glucocerebrosidase Inhibitors: qHTS Assay for Rice alpha-Glucosidase at pH 5.0 (AID 997)
# Procedure, shortened: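 Endpoint fluorogenic assay at pH 5.0: compounds (0.7 nM to 77 uM) titrated against 4 nM rice enzyme and 400 uM 4-MU-alpha-glucoside for 20 min at room temperature; NaOH/glycine stop, read ex 365/em 440 nm, Hill-fitted AC50.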
# Ubiquitin carboxyl-terminal hydrolase 1 (Homo sapiens), sequence (O94782 whole entry, looked up): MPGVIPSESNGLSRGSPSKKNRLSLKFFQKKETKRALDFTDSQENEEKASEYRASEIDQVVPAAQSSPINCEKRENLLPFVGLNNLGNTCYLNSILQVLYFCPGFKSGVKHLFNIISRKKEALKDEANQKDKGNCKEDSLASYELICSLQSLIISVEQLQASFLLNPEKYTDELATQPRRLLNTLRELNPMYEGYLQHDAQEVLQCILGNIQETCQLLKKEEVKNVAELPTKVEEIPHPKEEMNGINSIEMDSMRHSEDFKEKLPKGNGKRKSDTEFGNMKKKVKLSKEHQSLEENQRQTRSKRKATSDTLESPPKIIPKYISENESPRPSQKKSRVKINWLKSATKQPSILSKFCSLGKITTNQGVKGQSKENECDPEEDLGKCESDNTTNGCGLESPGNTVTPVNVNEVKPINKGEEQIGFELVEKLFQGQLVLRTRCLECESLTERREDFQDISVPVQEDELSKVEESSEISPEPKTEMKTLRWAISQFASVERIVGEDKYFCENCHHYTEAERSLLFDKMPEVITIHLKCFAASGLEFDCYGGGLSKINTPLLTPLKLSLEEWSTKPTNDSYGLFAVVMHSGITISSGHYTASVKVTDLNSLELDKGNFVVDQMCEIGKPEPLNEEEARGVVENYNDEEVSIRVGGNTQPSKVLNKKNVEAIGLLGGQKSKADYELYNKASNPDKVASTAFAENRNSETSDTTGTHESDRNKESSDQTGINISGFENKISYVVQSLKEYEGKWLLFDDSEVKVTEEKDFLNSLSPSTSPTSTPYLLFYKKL
# Cytochrome P450 1A2 (Homo sapiens), sequence (P05177 whole entry, looked up): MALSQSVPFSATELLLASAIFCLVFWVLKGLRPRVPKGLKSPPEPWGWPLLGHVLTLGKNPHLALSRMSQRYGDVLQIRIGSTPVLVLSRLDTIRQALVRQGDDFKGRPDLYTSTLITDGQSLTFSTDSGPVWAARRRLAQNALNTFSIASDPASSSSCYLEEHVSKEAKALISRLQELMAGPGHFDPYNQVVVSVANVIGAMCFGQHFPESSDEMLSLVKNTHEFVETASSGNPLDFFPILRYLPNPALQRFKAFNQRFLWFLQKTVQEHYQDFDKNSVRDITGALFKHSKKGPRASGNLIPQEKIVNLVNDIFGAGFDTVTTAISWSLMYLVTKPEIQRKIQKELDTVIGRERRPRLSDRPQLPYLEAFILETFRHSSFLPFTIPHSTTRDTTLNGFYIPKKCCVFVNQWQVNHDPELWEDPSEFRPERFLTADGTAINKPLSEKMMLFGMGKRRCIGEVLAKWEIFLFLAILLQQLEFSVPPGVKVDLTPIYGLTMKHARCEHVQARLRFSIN
# 3',5'-cyclic-AMP phosphodiesterase 4B (Homo sapiens), sequence (Q07343 whole entry, looked up): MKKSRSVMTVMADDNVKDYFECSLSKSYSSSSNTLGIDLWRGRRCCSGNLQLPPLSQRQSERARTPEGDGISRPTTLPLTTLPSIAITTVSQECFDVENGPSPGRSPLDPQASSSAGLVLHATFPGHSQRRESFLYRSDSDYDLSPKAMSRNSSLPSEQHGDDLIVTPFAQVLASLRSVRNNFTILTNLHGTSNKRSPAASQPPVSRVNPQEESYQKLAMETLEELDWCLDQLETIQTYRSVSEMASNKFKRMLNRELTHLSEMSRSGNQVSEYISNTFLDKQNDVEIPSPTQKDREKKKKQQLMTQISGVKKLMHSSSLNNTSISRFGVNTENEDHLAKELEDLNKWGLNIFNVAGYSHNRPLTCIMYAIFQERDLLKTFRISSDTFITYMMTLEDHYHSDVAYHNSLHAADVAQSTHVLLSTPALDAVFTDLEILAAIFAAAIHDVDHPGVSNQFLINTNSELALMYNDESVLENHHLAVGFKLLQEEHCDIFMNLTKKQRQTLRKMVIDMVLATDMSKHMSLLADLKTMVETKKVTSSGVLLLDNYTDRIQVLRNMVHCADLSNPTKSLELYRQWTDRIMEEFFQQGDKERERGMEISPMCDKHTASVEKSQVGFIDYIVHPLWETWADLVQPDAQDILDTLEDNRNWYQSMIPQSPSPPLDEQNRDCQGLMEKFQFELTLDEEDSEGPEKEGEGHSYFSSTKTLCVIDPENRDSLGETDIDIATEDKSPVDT
# Glucocorticoid receptor (Homo sapiens), sequence (P04150 whole entry, looked up, the tested form may be a part): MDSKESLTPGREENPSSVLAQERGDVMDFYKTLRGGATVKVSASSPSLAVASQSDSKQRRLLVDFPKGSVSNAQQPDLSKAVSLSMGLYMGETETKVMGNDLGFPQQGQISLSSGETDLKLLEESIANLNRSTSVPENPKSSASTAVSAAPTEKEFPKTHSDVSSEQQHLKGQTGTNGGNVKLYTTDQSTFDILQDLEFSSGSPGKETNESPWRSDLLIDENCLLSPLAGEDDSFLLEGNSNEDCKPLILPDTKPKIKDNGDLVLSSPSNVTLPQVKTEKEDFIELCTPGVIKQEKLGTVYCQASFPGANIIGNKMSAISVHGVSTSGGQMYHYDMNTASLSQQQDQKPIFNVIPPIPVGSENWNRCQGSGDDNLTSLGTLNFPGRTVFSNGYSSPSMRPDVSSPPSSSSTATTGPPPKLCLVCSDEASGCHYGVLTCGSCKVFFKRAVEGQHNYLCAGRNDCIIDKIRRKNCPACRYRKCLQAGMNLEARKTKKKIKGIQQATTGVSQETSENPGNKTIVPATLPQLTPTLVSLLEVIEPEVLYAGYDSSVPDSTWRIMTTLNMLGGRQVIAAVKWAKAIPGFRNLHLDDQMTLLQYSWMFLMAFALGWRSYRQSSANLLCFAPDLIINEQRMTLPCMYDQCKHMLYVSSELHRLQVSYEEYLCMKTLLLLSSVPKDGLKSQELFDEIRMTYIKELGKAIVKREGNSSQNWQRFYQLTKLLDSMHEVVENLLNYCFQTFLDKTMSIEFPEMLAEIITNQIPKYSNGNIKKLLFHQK
# DNA dC->dU-editing enzyme APOBEC-3G (Homo sapiens), sequence (Q9HC16 whole entry, looked up): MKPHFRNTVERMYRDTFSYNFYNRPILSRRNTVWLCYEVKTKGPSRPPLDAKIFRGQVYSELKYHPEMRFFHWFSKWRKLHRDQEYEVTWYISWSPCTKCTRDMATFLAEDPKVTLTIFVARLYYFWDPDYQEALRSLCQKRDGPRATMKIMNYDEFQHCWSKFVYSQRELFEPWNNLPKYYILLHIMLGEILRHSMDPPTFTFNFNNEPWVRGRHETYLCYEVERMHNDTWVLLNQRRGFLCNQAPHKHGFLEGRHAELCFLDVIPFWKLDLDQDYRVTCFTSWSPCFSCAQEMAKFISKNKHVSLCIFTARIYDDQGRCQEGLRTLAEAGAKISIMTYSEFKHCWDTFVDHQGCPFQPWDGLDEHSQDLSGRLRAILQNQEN
# Cytochrome P450 2C9 (Homo sapiens), sequence (P11712 whole entry, looked up): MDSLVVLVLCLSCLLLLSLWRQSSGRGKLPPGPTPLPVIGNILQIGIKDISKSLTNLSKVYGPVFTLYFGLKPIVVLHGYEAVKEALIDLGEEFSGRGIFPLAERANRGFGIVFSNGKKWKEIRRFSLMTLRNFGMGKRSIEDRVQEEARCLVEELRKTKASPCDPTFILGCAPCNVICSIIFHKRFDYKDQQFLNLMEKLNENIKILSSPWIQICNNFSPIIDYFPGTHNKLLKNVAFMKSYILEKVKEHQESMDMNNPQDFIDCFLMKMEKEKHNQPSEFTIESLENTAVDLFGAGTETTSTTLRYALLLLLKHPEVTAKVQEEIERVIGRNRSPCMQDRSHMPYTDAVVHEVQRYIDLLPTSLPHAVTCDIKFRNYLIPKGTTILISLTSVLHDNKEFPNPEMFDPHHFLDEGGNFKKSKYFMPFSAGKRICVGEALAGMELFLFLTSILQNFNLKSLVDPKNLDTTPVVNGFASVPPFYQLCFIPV
# Pyruvate kinase PKM (Homo sapiens), sequence (P14618 whole entry, looked up): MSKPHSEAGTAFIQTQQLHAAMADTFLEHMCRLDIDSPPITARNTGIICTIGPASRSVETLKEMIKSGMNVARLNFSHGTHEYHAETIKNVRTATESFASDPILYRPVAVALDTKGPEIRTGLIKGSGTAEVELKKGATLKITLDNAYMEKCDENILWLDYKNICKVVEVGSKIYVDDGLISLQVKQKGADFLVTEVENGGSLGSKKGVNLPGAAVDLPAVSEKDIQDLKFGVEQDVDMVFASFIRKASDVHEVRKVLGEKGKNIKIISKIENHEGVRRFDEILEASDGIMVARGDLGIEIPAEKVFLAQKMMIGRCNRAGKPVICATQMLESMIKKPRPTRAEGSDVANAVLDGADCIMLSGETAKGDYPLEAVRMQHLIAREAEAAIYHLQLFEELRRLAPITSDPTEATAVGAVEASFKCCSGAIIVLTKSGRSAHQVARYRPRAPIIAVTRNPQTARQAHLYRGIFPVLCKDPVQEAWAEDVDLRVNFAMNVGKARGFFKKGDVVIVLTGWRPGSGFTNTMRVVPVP
# Alpha-galactosidase A (Homo sapiens), sequence (P06280 whole entry, looked up): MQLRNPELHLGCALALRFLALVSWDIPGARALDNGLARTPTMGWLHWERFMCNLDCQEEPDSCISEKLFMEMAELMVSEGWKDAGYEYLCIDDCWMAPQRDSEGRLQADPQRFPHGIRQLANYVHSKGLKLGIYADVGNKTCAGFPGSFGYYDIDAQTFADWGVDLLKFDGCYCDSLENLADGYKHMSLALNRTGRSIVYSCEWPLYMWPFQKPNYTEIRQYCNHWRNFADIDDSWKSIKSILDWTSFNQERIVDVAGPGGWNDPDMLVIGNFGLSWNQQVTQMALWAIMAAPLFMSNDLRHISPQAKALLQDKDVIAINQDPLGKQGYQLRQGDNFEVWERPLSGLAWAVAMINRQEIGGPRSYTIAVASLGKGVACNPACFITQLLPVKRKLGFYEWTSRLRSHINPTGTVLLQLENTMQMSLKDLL
# Guanine nucleotide-binding protein G(i) subunit alpha-1 (Homo sapiens), sequence (P63096 whole entry, looked up): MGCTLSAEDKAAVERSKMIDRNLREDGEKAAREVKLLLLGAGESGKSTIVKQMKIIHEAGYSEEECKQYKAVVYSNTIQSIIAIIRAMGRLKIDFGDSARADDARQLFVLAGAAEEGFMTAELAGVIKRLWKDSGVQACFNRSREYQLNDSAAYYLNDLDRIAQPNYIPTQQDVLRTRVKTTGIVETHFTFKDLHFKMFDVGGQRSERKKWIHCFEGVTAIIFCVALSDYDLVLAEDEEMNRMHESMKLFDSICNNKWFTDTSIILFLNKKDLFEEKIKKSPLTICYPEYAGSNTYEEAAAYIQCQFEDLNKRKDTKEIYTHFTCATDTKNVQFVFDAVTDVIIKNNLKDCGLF
smiles,measurement,setting,value
CCOC(=O)C1=C(N)Oc2ccc(Br)cc2[C@@H]1[C@@H](C#N)C(=O)OCC,Potency,[1],0.251 µM (active)
same,Potency,[2],> 46 µM
same,Potency,[3],> 46 µM
same,Potency,[4],inactive
same,Potency,[5],inactive
same,Potency,[6],inactive
same,Potency,[7],inactive
same,Potency,[8],inactive
CCCCN1CCC(CCC(=O)c2cc(Cl)c(N)cc2OC)CC1,Potency,[1],inactive
same,Potency,[2],> 46 µM
same,Potency,[3],> 46 µM
same,Potency,[4],inactive
same,Potency,[5],inactive
same,Potency,[9],inactive
same,Potency,[10],inactive
same,Potency,[6],inactive
same,Potency,[7],inactive
same,Potency,[8],inactive
CCn1c(=O)[nH]c2ccccc21,Potency,[1],31.6 µM (active)
same,Potency,[2],> 46 µM
same,Potency,[3],> 46 µM
same,Potency,[5],inactive
same,Potency,[10],inactive
same,Potency,[6],inactive
same,Potency,[7],inactive
same,Potency,[8],inactive
Cc1cccc([C@@H]2CN(C)CCc3c2cc(O)c(O)c3Cl)c1,Potency,[1],inactive
same,"activity change, negative = inhibition",[11]; at 38 µM (top of the series),-15%
same,"activity, negative = inhibition",[12]; at 38 µM (top of the series),11.4%
same,Potency,[2],> 46 µM
same,Potency,[3],> 46 µM
same,Potency,[5],inactive
same,outcome,[13],inactive
same,Potency,[14],inactive
same,outcome,[15],inactive
same,outcome,[16],inactive
same,outcome,[17],inactive
same,Potency,[6],inactive
same,Potency,[7],inactive
same,Potency,[8],inactive
N[C@@H](Cc1cc(-c2ccc(Cl)cc2Cl)cc(CP(=O)(O)O)c1O)C(=O)O,Potency,[1],20 µM (active)
same,Potency,[2],> 46 µM
same,Potency,[3],> 46 µM
same,Potency,[4],inactive
same,Potency,[5],inactive
same,Potency,[6],inactive
same,Potency,[7],23.8 µM (active)
same,Potency,[8],inactive
N[C@H](C(=O)O)c1ccc(C(=O)O)cc1,Potency,[1],inactive
same,Potency,[2],> 46 µM
same,Potency,[3],> 46 µM
same,Potency,[4],inactive
same,Potency,[6],inactive
same,Potency,[7],inactive
same,Potency,[8],inactive
CC(C)(C)Cn1nc(-c2ccc(Cl)cc2)c2c(N)ncnc21,Potency,[1],0.158 µM (active)
same,Potency,[2],> 46 µM
same,Potency,[3],> 46 µM
same,Potency,[10],inactive
same,Potency,[6],inactive
same,Potency,[7],inactive
same,Potency,[8],inactive
COc1ccc(CCCO[C@@H](Cn2ccnc2)c2ccc(OC)cc2)cc1,Potency,[1],0.0158 µM (active)
same,Potency,[2],> 46 µM
same,Potency,[3],> 46 µM
same,Potency,[4],inactive
same,Potency,[7],inactive
same,Potency,[8],inactive
CCCCC#Cc1nc(NC)c2ncn([C@@H]3O[C@@H](CO)[C@H](O)[C@H]3O)c2n1,Potency,[1],31.6 µM (active)
same,Potency,[2],> 46 µM
same,Potency,[3],> 46 µM
same,Potency,[4],inactive
same,Potency,[5],inactive
same,Potency,[9],631 nM (active)
same,Potency,[10],inactive
same,Potency,[6],inactive
same,Potency,[7],inactive
same,Potency,[8],inactive
CC(=O)[C@H]1[C@H](C#N)C[C@H]2[C@@H]3CC=C4C[C@@H](O)CC[C@]4(C)[C@H]3CC[C@@]21C,"activity change, negative = inhibition",[11]; at 17.2 µM (top of the series),9.39%
same,"activity, negative = inhibition",[12]; at 17.2 µM (top of the series),2.76%
same,Potency,[2],> 20.6 µM
same,Potency,[7],inactive
same,Potency,[8],inactive
